# Test results taken from publication PMC5540273 (PLoS ONE, 2017).
# Values joined by “and” are separate entries in the source; they are usually repeats but may differ in a detail not shown here. Equal values may be shown once. Read-outs that look alike come from different tables or passages of the source.
# Assays:
# SIK2 = conditions: n = 1
# SIK = conditions: concentration: 1 μM, replicates: in singlicate; n = 1
# SLK = conditions: n = 1
# SNARK = test system: T1, SNARK; conditions: n = 1
# T1 construct: gene NUAK2
# SNRK = conditions: concentration: 1 μM, replicates: in singlicate; n = 1
# SRC = conditions: n = 1
# SRMS = conditions: concentration: 1 μM, replicates: in singlicate; n = 1
# SRPK1 = conditions: n = 1
# SRPK2 = conditions: concentration: 1 μM, replicates: in singlicate; n = 1
# SRPK3 = conditions: concentration: 1 μM, replicates: in singlicate; n = 1
# STK16 = conditions: n = 1
# STK33 = conditions: concentration: 1 μM, replicates: in singlicate; n = 1
# STK35 = conditions: concentration: 1 μM, replicates: in singlicate; n = 1
# STK36 = conditions: concentration: 1 μM, replicates: in singlicate; n = 1
# STK39 = conditions: n = 1
# SYK = conditions: n = 1
# SgK110 = conditions: n = 1
# TAK1 = test system: T2, TAK1; conditions: concentration: 1 μM, replicates: in singlicate; n = 1
# T2 construct: gene MAP3K7
# TAOK1 = conditions: concentration: 1 μM, replicates: in singlicate; n = 1
# TAOK2 = conditions: concentration: 1 μM, replicates: in singlicate; n = 1
# [1] = concentration: 1 μM, replicates: in singlicate
# [2] = concentration: 1 μM,replicates: in singlicate, 1 µM
# 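Note: KINOMEscan kinase panel screen.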
smiles,measurement,setting,value
O=S(=O)(c1ccc(-c2ccnc3[nH]ccc23)cc1)N1CCCC1 [GSK846226],%Inh,SIK2; [1],0%
same,%Inh,SIK,0%
same,%Inh,SLK; [1],0%
same,%Inh,SNARK; [1],16%
same,%Inh,SNRK,0%
same,%Inh,SRC; [1],0%
same,%Inh,SRMS,0%
same,%Inh,SRPK1; [1],60%
same,%Inh,SRPK2,0%
same,%Inh,SRPK3,3%
same,%Inh,STK16; [1],67%
same,%Inh,STK33,0%
same,%Inh,STK35,0%
same,%Inh,STK36,0%
same,%Inh,STK39; [1],0%
same,%Inh,SYK; [1],13%
same,%Inh,SgK110; [1],0%
same,%Inh,TAK1,1%
same,%Inh,TAOK1,0%
same,%Inh,TAOK2,0%
Cc1cc(-c2ccc3c(c2)CC[C@@H](N[C@@H](C)c2ccccc2)C3)cnc1N.Cl [GW412617],%Inh,SIK2; [1],3%
same,%Inh,SIK,12%
same,%Inh,SLK; [1],29%
same,%Inh,SNARK; [1],8%
same,%Inh,SNRK,0%
same,%Inh,SRC; [1],4%
same,%Inh,SRMS,0%
same,%Inh,SRPK1; [1],24%
same,%Inh,SRPK2,0%
same,%Inh,SRPK3,9%
same,%Inh,STK16; [1],22%
same,%Inh,STK33,7%
same,%Inh,STK35,10%
same,%Inh,STK36,0%
same,%Inh,STK39; [1],1%
same,%Inh,SYK; [1],35%
same,%Inh,SgK110; [1],0%
same,%Inh,TAK1,42%
same,%Inh,TAOK1,14%
same,%Inh,TAOK2,0%
COC(=O)c1c(-c2ccccc2)c2cc(OC)ccc2c(=O)n1Cc1ccccc1,%Inh,SIK2; [1],6%
same,%Inh,SIK,1%
same,%Inh,SLK; [1],0%
same,%Inh,SNARK; [1],12%
same,%Inh,SNRK,1%
same,%Inh,SRC; [1],8%
same,%Inh,SRMS,0%
same,%Inh,SRPK1; [1],5%
same,%Inh,SRPK2,9%
same,%Inh,SRPK3,11%
same,%Inh,STK16; [1],3%
same,%Inh,STK33,0%
same,%Inh,STK35,3%
same,%Inh,STK36,11%
same,%Inh,STK39; [1],0%
same,%Inh,SYK; [1],0%
same,%Inh,SgK110; [1],0%
same,%Inh,TAK1,19%
same,%Inh,TAOK1,0%
same,%Inh,TAOK2,0%
CCn1c(-c2cccnc2O)nc2cnccc21 [SB-736715],%Inh,SIK2; [1],0%
same,%Inh,SIK,0%
same,%Inh,SLK; [1],0%
same,%Inh,SNARK; [1],0%
same,%Inh,SNRK,0%
same,%Inh,SRC; [1],0%
same,%Inh,SRMS,0%
same,%Inh,SRPK1; [1],0%
same,%Inh,SRPK2,0%
same,%Inh,SRPK3,20%
same,%Inh,STK16; [1],0%
same,%Inh,STK33,0%
same,%Inh,STK35,0%
same,%Inh,STK36,0%
same,%Inh,STK39; [1],0%
same,%Inh,SYK; [1],0%
same,%Inh,SgK110; [1],0%
same,%Inh,TAK1,0%
same,%Inh,TAOK1,0%
same,%Inh,TAOK2,0%
O=C(Nc1ccccc1)Nc1cccc(Oc2ccc3nccn3n2)c1,%Inh,SIK2; [1],12%
same,%Inh,SIK,0%
same,%Inh,SLK; [1],12%
same,%Inh,SNARK; [1],0%
same,%Inh,SNRK,0%
same,%Inh,SRC; [1],0%
same,%Inh,SRMS,0%
same,%Inh,SRPK1; [1],0%
same,%Inh,SRPK2,3%
same,%Inh,SRPK3,29%
same,%Inh,STK16; [1],0%
same,%Inh,STK33,1%
same,%Inh,STK35,11%
same,%Inh,STK36,0%
same,%Inh,STK39; [1],0%
same,%Inh,SYK; [1],12%
same,%Inh,SgK110; [1],40%
same,%Inh,TAK1,0%
same,%Inh,TAOK1,0%
same,%Inh,TAOK2,0%
Cc1cccc(-c2nc(Nc3ccncc3)c3ccccc3n2)n1 [GW855857],%Inh,SIK2; [1],0%
same,%Inh,SIK,4%
same,%Inh,SLK; [1],18%
same,%Inh,SNARK; [1],0%
same,%Inh,SNRK,0%
same,%Inh,SRC; [1],20%
same,%Inh,SRMS,0%
same,%Inh,SRPK1; [1],0%
same,%Inh,SRPK2,54%
same,%Inh,SRPK3,15%
same,%Inh,STK16; [1],7%
same,%Inh,STK33,2%
same,%Inh,STK35,0%
same,%Inh,STK36,5%
same,%Inh,STK39; [1],0%
same,%Inh,SYK; [1],14%
same,%Inh,SgK110; [1],0%
same,%Inh,TAK1,0%
same,%Inh,TAOK1,0%
same,%Inh,TAOK2,17%
Cc1ccc(NC(=O)Nc2cccc(Cl)c2)cc1-c1ccc(C(=O)Nc2ccncc2)cc1 [GSK1398468],%Inh,SIK2; [1],0%
same,%Inh,SIK,5%
same,%Inh,SLK; [1],6%
same,%Inh,SNARK; [1],0%
same,%Inh,SNRK,2%
same,%Inh,SRC; [1],0%
same,%Inh,SRMS,0%
same,%Inh,SRPK1; [1],0%
same,%Inh,SRPK2,0%
same,%Inh,SRPK3,0%
same,%Inh,STK16; [1],9%
same,%Inh,STK33,0%
same,%Inh,STK35,0%
same,%Inh,STK36,1%
same,%Inh,STK39; [1],0%
same,%Inh,SYK; [1],3%
same,%Inh,SgK110; [1],0%
same,%Inh,TAK1,0%
same,%Inh,TAOK1,0%
same,%Inh,TAOK2,0%
COc1cc(Nc2nccc(N3CCC(NC(=O)Nc4cc(C)ccc4C)C3)n2)cc(OC)c1OC (stereo not shown) [GSK1379762],%Inh,SIK2; [1],6%
same,%Inh,SIK,0%
same,%Inh,SLK; [1],23%
same,%Inh,SNARK; [1],23%
same,%Inh,SNRK,0%
same,%Inh,SRC; [1],24%
same,%Inh,SRMS,0%
same,%Inh,SRPK1; [1],53%
same,%Inh,SRPK2,0%
same,%Inh,SRPK3,29%
same,%Inh,STK16; [1],57%
same,%Inh,STK33,3%
same,%Inh,STK35,3%
same,%Inh,STK36,0%
same,%Inh,STK39; [1],16%
same,%Inh,SYK; [1],0%
same,%Inh,SgK110; [1],0%
same,%Inh,TAK1,0%
same,%Inh,TAOK1,0%
same,%Inh,TAOK2,0%
CSc1nn2c(=O)cc(N3CCOCC3)nc2n1Cc1cccc(C(F)(F)F)c1C [GSK2363608],%Inh,SIK2; [2],4% and 0%
same,%Inh,SIK,0%
same,%Inh,SLK; [2],20% and 3%
same,%Inh,SNARK; [2],18% and 0%
same,%Inh,SNRK,0%
same,%Inh,SRC; [2],3% and 0%
same,%Inh,SRMS,0%
same,%Inh,SRPK1; [2],34% and 16%
same,%Inh,SRPK2,0%
same,%Inh,SRPK3,0%
same,%Inh,STK16; [2],23% and 13%
same,%Inh,STK33,0%
same,%Inh,STK35,0%
same,%Inh,STK36,0%
same,%Inh,STK39; [2],8% and 13%
same,%Inh,SYK; [2],30% and 26%
same,%Inh,SgK110; [2],0% and 6%
same,%Inh,TAK1,0%
same,%Inh,TAOK1,0%
same,%Inh,TAOK2,0%
C[C@@H]1CCCCN1c1cc(-c2ccc3c(N)n[nH]c3c2)nc(N)n1 [GSK2258759],%Inh,SIK2; [1],0%
same,%Inh,SIK,0%
same,%Inh,SLK; [1],0%
same,%Inh,SNARK; [1],2%
same,%Inh,SNRK,0%
same,%Inh,SRC; [1],0%
same,%Inh,SRMS,0%
same,%Inh,SRPK1; [1],0%
same,%Inh,SRPK2,0%
same,%Inh,SRPK3,0%
same,%Inh,STK16; [1],19%
same,%Inh,STK33,0%
same,%Inh,STK35,0%
same,%Inh,STK36,0%
same,%Inh,STK39; [1],0%
same,%Inh,SYK; [1],10%
same,%Inh,SgK110; [1],0%
same,%Inh,TAK1,0%
same,%Inh,TAOK1,0%
same,%Inh,TAOK2,0%
Cn1ccc2ncnc(Oc3cccc(C(=O)Nc4ccccc4)c3)c21,%Inh,SIK2; [1],5%
same,%Inh,SIK,15%
same,%Inh,SLK; [1],13%
same,%Inh,SNARK; [1],23%
same,%Inh,SNRK,9%
same,%Inh,SRC; [1],0%
same,%Inh,SRMS,0%
same,%Inh,SRPK1; [1],0%
same,%Inh,SRPK2,0%
same,%Inh,SRPK3,0%
same,%Inh,STK16; [1],0%
same,%Inh,STK33,7%
same,%Inh,STK35,0%
same,%Inh,STK36,0%
same,%Inh,STK39; [1],0%
same,%Inh,SYK; [1],2%
same,%Inh,SgK110; [1],0%
same,%Inh,TAK1,13%
same,%Inh,TAOK1,0%
same,%Inh,TAOK2,0%
